Common to all, as to assay: growth (OD600 after 10 h); higher = more growth (less inhibition)
The test system of assay [1] is E. coli TESEC Alr+ wild-type control. As to conditions: compound 0.1 mM; raw OD600 reference: median of DMSO wells 0.241, cell-free background 0.041. As to the method: (§1)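 TESEC Mtb Alr E. coli, or the Alr+ wild-type control, in 384-well plates with Prestwick library compounds at 0.1 mM and 1% DMSO, across arabinose induction levels of 1E3 to 1E7 nM. Growth is read as OD600 after 10 h at 37 °C in triplicate biological replicates.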

Assay [2] deals with E. coli TESEC Mtb Alr. As to conditions: compound 0.1 mM. The method, then:
as §1

The subject of the next assay is E. coli TESEC Mtb Asd. As to conditions: compound 0.1 mM. The method, then: (§2)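 TESEC E. coli strains in which the native enzyme is deleted and replaced by arabinose-inducible Mtb Asd, DapB, CysH or TrpD, each grown in its selective medium. Strains were screened against the Prestwick library at 0.1 mM and 1% DMSO in 384-well format at low and high arabinose induction. Growth is read as OD600 after 10 h in triplicate.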

Another assay has as its system E. coli TESEC Mtb DapB. As to conditions: compound 0.1 mM. As to the method:
as §2

The subject of assay [3] is E. coli TESEC Alr+ wild-type control. As to conditions: compound 0.1 mM; raw OD600 reference: median of DMSO wells 0.49, cell-free background 0.052. The method, then:
(§3)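 TESEC Mtb Alr E. coli (ΔaraC ΔtolC ΔentC Δalr ΔdadX, arabinose-inducible Mtb Alr) or the Alr+ wild-type control strain, grown in defined M9-fructose medium without D-alanine in 96-well plates with Prestwick library compounds at 0.1 mM and 1% DMSO. Low Alr induction is 0.1 µM arabinose and high induction is 10 mM arabinose.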

For assay [4], the system named is E. coli TESEC Mtb Alr. As to conditions: compound 0.1 mM. The method, then: as §3
This is another data set of the same source.

[5] abbreviates: arabinose 1000 nM, raw OD600 reference: median of DMSO wells 0.294, cell-free background 0.041.
Setting [6] is: arabinose 10000 nM, raw OD600 reference: median of DMSO wells 0.264, cell-free background 0.041.
Setting [7] is: arabinose 100000 nM, raw OD600 reference: median of DMSO wells 0.201, cell-free background 0.041.
The mark [8] stands for this setting: arabinose 1000000 nM, raw OD600 reference: median of DMSO wells 0.193, cell-free background 0.041.
Setting [9] is: arabinose 10000000 nM, raw OD600 reference: median of DMSO wells 0.146, cell-free background 0.041.
[10] abbreviates: arabinose induction (level): High, raw OD600 reference: median of DMSO wells 0.331, cell-free background 0.041.
Where [11] appears, read: arabinose induction (level): Low, raw OD600 reference: median of DMSO wells 0.417, cell-free background 0.041.
Setting [12] is: arabinose induction (level): High, raw OD600 reference: median of DMSO wells […], cell-free background 0.041.
Where [13] appears, read: arabinose induction (level): Low, raw OD600 reference: median of DMSO wells 0.227, cell-free background 0.041.
Where [14] appears, read: arabinose 100 nM, raw OD600 reference: median of DMSO wells 0.413, cell-free background 0.052.
Setting [15] is: arabinose 10000000 nM, raw OD600 reference: median of DMSO wells […], cell-free background 0.052.

Drawing on the supplement of paper PMC9262897, “Low-cost anti-mycobacterial drug discovery using engineered E. coli” (Nature Communications, 2022), this text covers growth for 5 compounds.

Counter-ions that a name gives are not always drawn. ± gives the standard deviation of the averaged measurements.

Consider `CC(C)(C)NC[C@H](O)COc1cccc2c1CCCC2=O` [(-) -Levobunolol hydrochloride], for which the growth in assay [1] is 0.227 ± 0.022; with E. coli TESEC Mtb Alr [2] (setting [5]), 0.295 ± 0.0092; in the assay on E. coli TESEC Mtb Alr [2] (setting [6]), 0.253 ± 0.0095; in the assay on E. coli TESEC Mtb Alr [2] (setting [7]) it was 0.189 ± 0.0065; in the assay on E. coli TESEC Mtb Alr [2] (setting [8]), 0.1733 ± 0.0014; with E. coli TESEC Mtb Alr [2] (setting [9]), 0.141 ± 0.0056. The growth amounted to 0.401 ± 0.085 in the assay on E. coli TESEC Mtb Asd (setting [10]); 0.428 ± 0.059 in the assay on E. coli TESEC Mtb Asd (setting [11]); 0.203 ± 0.0036 with E. coli TESEC Mtb DapB (setting [12]); 0.221 ± 0.019 in the assay on E. coli TESEC Mtb DapB (setting [13]); 0.613 ± 0.048 in assay [3]; 0.403 ± 0.013 in the assay on E. coli TESEC Mtb Alr [4] (setting [14]). In the assay with E. coli TESEC Mtb Alr [4] (setting [15]), this compound returned a growth of 0.334 ± 0.0023.

On to `CC(=O)c1ccc2c(c1)N(CCCN1CCC(CCO)CC1)c1ccccc1S2` [Piperacetazine], for which the growth was determined as 0.161 ± 0.0078 in assay [1]; 0.183 ± 0.0095 in the assay on E. coli TESEC Mtb Alr [2] (setting [5]); 0.276 ± 0.015 with E. coli TESEC Mtb Alr [2] (setting [6]); 0.222 ± 0.0061 in the assay on E. coli TESEC Mtb Alr [2] (setting [7]); 0.115 ± 0.0049 in the assay with E. coli TESEC Mtb Alr [2] (setting [8]); 0.133 ± 0.0052 with E. coli TESEC Mtb Alr [2] (setting [9]). Also, the growth came to 0.175 ± 0.0042 in the assay with E. coli TESEC Mtb Asd (setting [10]); 0.222 ± 0.015 in the assay with E. coli TESEC Mtb Asd (setting [11]); 0.203 ± 0.016 in the assay on E. coli TESEC Mtb DapB (setting [12]); 0.243 ± 0.023 in the assay on E. coli TESEC Mtb DapB (setting [13]); 0.405 ± 0.0056 in assay [3]; 0.3984 ± 0.0027 in the assay with E. coli TESEC Mtb Alr [4] (setting [14]). Besides, in the assay on E. coli TESEC Mtb Alr [4] (setting [15]), the growth was found to be 0.27 ± 0.039.

Regarding `CCN(CC)C(=O)c1ccc(O)c(OC)c1` [Ethamivan], the growth in assay [1] came to 0.24 ± 0.0033; in the assay with E. coli TESEC Mtb Alr [2] (setting [5]) it was 0.295 ± 0.0045; in the assay with E. coli TESEC Mtb Alr [2] (setting [6]), 0.249 ± 0.0036; in the assay with E. coli TESEC Mtb Alr [2] (setting [7]), 0.232 ± 0.013; in the assay with E. coli TESEC Mtb Alr [2] (setting [8]), 0.181 ± 0.0058; with E. coli TESEC Mtb Alr [2] (setting [9]), 0.138 ± 0.0057. Moreover, the growth stood at 0.388 ± 0.079 in the assay with E. coli TESEC Mtb Asd (setting [10]); 0.397 ± 0.041 in the assay on E. coli TESEC Mtb Asd (setting [11]); 0.196 ± 0.0081 in the assay with E. coli TESEC Mtb DapB (setting [12]); 0.2251 ± 0.0019 with E. coli TESEC Mtb DapB (setting [13]); 0.543 ± 0.12 in assay [3]; 0.406 ± 0.013 in the assay on E. coli TESEC Mtb Alr [4] (setting [14]). The growth with E. coli TESEC Mtb Alr [4] (setting [15]) amounted to 0.356 ± 0.02.

Regarding `C[C@]12CC[C@H]3[C@@H](CCC4=CC(=O)CC[C@@]43C)[C@@H]1CC[C@@H]2C(=O)CO` [Deoxycorticosterone], the growth in assay [1] worked out at 0.119 ± 0.0025; in the assay on E. coli TESEC Mtb Alr [2] (setting [5]) it was 0.163 ± 0.022; in the assay on E. coli TESEC Mtb Alr [2] (setting [6]), 0.152 ± 0.0059; with E. coli TESEC Mtb Alr [2] (setting [7]), 0.122 ± 0.0033; in the assay on E. coli TESEC Mtb Alr [2] (setting [8]), 0.107 ± 0.002; in the assay with E. coli TESEC Mtb Alr [2] (setting [9]), 0.127 ± 0.006. The growth turned out to be 0.363 ± 0.012 in the assay with E. coli TESEC Mtb Asd (setting [10]); 0.245 ± 0.01 in the assay on E. coli TESEC Mtb Asd (setting [11]); 0.136 ± 0.008 in the assay with E. coli TESEC Mtb DapB (setting [12]); 0.165 ± 0.0069 with E. coli TESEC Mtb DapB (setting [13]); 0.333 ± 0.018 in assay [3]; 0.362 ± 0.022 with E. coli TESEC Mtb Alr [4] (setting [14]). For the same compound, in the assay with E. coli TESEC Mtb Alr [4] (setting [15]), the growth was determined as 0.157 ± 0.0071.

In the case of `COC(=O)N/N=C/c1c[n+]([O-])c2ccccc2[n+]1[O-]` [Carbadox], the growth came out at 0.197 ± 0.014 in assay [1]; 0.23 ± 0.011 in the assay with E. coli TESEC Mtb Alr [2] (setting [5]); 0.1488 ± 0.00015 in the assay with E. coli TESEC Mtb Alr [2] (setting [6]); 0.116 ± 0.003 in the assay on E. coli TESEC Mtb Alr [2] (setting [7]); 0.117 ± 0.0034 in the assay with E. coli TESEC Mtb Alr [2] (setting [8]); 0.142 ± 0.0022 in the assay on E. coli TESEC Mtb Alr [2] (setting [9]). The growth with E. coli TESEC Mtb Asd (setting [10]) is 0.163 ± 0.015; in the assay with E. coli TESEC Mtb Asd (setting [11]), 0.192 ± 0.054; in the assay on E. coli TESEC Mtb DapB (setting [12]), 0.163 ± 0.017; with E. coli TESEC Mtb DapB (setting [13]) it was 0.168 ± 0.0094; in assay [3], 0.143 ± 0.0067; in the assay on E. coli TESEC Mtb Alr [4] (setting [14]), 0.157 ± 0.013. Besides, the growth in the assay with E. coli TESEC Mtb Alr [4] (setting [15]) was 0.082 ± 0.0067.
